# Calls of active or inactive are those of the source. Entries that show only a call come without a potency. The call rests on the fitted dose curve; in most records, active means well fitted inhibition curve with a large enough effect; inconclusive means small, poorly fitted or top-dose-only effect; inactive means no such curve, though single readings can be large or run the other way.
# Molecular target: Pyruvate kinase (Leishmania mexicana) (UniProt Q27686)
# Assay: qHTS Validation Assay for Inhibitors of Leishmania Mexicana Pyruvate Kinase (AID 945)
# Details: purified L. mexicana pyruvate kinase, enzyme activity, E451W mutant enzyme; series mostly up to 57.5 µM
# Text: NIH Molecular Libraries Screening Centers Network [MLSCN]
# NIH Chemical Genomics Center [NCGC]
# PI names: Malcom Walkinshaw, Hugh Morgan and Linda Gilmore
# University of Edinburgh, Edinburgh, UK
# Species of Leishmania are responsible for a wide spectrum of diseases throughout the tropics and subtropics, ranging from self-healing ulcers to highly disfiguring lesions and serious, often lethal visceral diseases, such as kala-azar. In Leishmania spp. it has been shown that both sugar uptake and gluconeogenesis are necessary to synthesize sufficient hexose-phosphate required for the production of glycoconjugates and the intracellular polysaccharide mannan which are essential for both replication and virulence of the parasites. Therefore, most of the enzymes participating in glycolysis and gluconeogenesis are expected to be essential (Naderer et al., 2006). The assay described here targets pyruvate kinase from Leishmania mexicania (LmPYK) that was obtained as a highly purified preparation from the University of Edinburgh (E451W mutant was provided). A 1536 well assay protocol was set up and validated by screening the LOPAC library in triplicate as an eight point concentration-titration series using the qHTS platform developed at the NCGC.
# NCGC Assay Protocol Summary:
# Three uL of substrate mix (final concentrations, 50 mM imidazole pH 7.2, 50 mM KCl, 7 mM MgCl2, 0.5 mM PEP, 0.1 mM ADP, 0.01% Tween 20, 0.05% BSA) was dispensed into white solid medium binding Greiner 1536 well plates. 23 nL of compound were delivered by a pin tool and 1 uL of enzyme mix (final concentration, 0.2 nM LmPYK, 50 mM imidazole pH 7.2, 0.05% BSA) was added. Plates were covered with stainless steel gasket-lined lids and incubated at room temperature for 1 hour. Two uL of detection and kinase stop mix (PKLight, Lonza) was added, and luminescence read by a ViewLux (Perkin Elmer) at 2 second exposure/plate using 2x binning. Controls on each plate were as follows: column 1, sixteen-point titration (1:2 dilutions) in duplicate the LmPK activator LOPAC-C8145 beginning at 57 uM final concentration; column 2, sixteen-point titration (1:2 dilutions) in duplicate activator LOPAC-S4063 beginning at 57 uM final concentration; column 3, column 4 DMSO only. Data were normalized to the neutral control (column 3).
# Potency means the concentration at half of the fitted maximal effect.
# Chain of Pyruvate kinase (Leishmania mexicana) (Q27686 2-499 E452W): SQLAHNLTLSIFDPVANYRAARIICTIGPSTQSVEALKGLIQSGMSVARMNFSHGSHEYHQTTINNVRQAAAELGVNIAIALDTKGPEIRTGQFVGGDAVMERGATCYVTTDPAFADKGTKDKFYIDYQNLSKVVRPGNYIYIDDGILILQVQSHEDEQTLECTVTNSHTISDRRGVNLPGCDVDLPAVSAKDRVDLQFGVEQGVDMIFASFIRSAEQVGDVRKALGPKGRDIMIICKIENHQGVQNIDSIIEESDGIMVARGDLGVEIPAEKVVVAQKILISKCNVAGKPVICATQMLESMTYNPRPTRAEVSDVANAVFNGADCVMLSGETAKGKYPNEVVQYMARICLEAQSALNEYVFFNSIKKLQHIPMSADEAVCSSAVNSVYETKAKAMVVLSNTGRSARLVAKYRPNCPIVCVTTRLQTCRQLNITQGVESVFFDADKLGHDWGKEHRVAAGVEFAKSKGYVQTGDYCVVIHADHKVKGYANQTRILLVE
row,SMILES,Potency
1,O=S(=O)(c1cccc2c(I)cccc12)N1CCCNCC1,inactive
2,CN(C)c1nc2c(Br)c(Br)c(Br)c(Br)c2[nH]1,inactive
3,CCN1/C(=C/C(C)=O)Sc2ccc(OC)cc21,inactive
4,O=c1[nH]c2cc([N+](=O)[O-])c([N+](=O)[O-])cc2[nH]c1=O,inactive
5,CN(C)c1nc(N)c(C(=O)N=C(N)N)nc1Cl,inactive
6,COc1cc2c(CCNC(C)=O)c[nH]c2cc1Cl,inactive
7,c1cnc2c(c1)ccc1cccnc12,inactive
8,O=C(O)c1cc([N+](=O)[O-])ccc1NCCCc1ccccc1,inactive
9,O=C(O)[C@@H]1C[C@@H](C(=O)O)N1,inactive
10,Oc1cc2c(cc1O)CN(C(=S)NCCc1ccc(Cl)cc1)CCC2,inactive
11,O=c1[nH]c2ccccc2n1CCCN1CCN(C(c2ccccc2)c2ccccc2)CC1,inactive
12,CC(C)(C=O)Cc1cc(C(C)(C)C)c(O)c(C(C)(C)C)c1,inactive
13,CN1CCc2ccccc2Cc2[nH]c3ccccc3c2CC1,inactive
14,N#C/C(=C\c1c[nH]c2ccccc12)C(=O)c1ccc(O)c(O)c1,inactive
15,NCCSSCCN,inactive
16,NC(=O)C(=O)O,inactive
17,N#C/C(=C\c1ccc(O)c(O)c1)C(=O)NCc1ccccc1,inactive
18,NCCCCCCCCCCN,inactive
19,COc1ccccc1N1CCN(CCCCNS(=O)(=O)c2cccc3c(N(C)C)cccc23)CC1,inactive
20,N[C@H](CCCP(=O)(O)O)C(=O)O,inactive

row,SMILES,Potency
1,CCCn1c(=O)c2[nH]c(-c3ccc(OCC(=O)NCCN)cc3)nc2n(CCC)c1=O,inactive
2,COC1=C(OC)C(=O)c2ccccc2C1=O,inactive
3,Cn1c(=O)c2[nH]c(-c3ccccc3)nc2n(C)c1=O,inactive
4,O=c1[nH]c2cc(Cl)c(Cl)cc2[nH]c1=O,inactive
5,COc1ccc(/C=C/C(=O)Nc2ccccc2C(=O)O)cc1OC,12.6 µM (active)
6,CCCN(CC1CC1)c1nc(C)nc(Nc2c(Cl)cc(Cl)cc2Cl)c1Cl,inactive
7,N#C/C(=C\c1ccc(O)c(O)c1)C(=O)c1ccc(O)c(O)c1,inactive
8,CN(C)C(N)=NCCC[C@H](N)C(=O)O,inactive
9,CC(=O)SCC[N+](C)(C)C,inactive
10,O=C(c1cc(O)c(O)c([N+](=O)[O-])c1)c1ccccc1F,inactive
11,N=C(N)SCCc1ccc(CCSC(=N)N)cc1,inactive
12,Clc1ccc(N2CCN(Cc3c[nH]c4ncccc34)CC2)cc1,inactive
13,N#C/C(=C\c1ccc(O)c(O)c1)C(=O)NCCCc1ccccc1,inactive
14,O=Nc1ccc2oc(=O)ccc2c1,inactive
15,CC1(C)CCC=[N+]1[O-],inactive
16,Cn1cc(C2=C(c3ccc(Cl)cc3Cl)C(=O)NC2=O)c2ccccc21,inactive
17,COc1cccc(C(=O)NCCN2CCN(c3ccc(Cl)cc3)CC2)c1,inactive
18,c1ccc(-c2ccccn2)nc1,inactive
19,COc1ccccc1CNCCCCCCNCCCCCCCCNCCCCCCNCc1ccccc1OC,inactive
20,O=C1NC(O)=NC1(c1ccccc1)c1ccccc1,inactive

# From PubChem BioAssay (NCATS)
